BAZ2B inh: BAZ2B (human) inhibition | Q9UIF8 | AlphaScreen BAZ2B-H3K14Ac peptide displacement | Potency, µM (doses to about 114 µM), without a hit: at the highest dose activity change, negative = inhibition, usual class: inhibitors | 4.4% of 360,000 active; further: on the % scale 0 is the no-effect control and ±100 the full control effect; nearly all actives have a fitted effect of over 60% in size
Target sequence (Q9UIF8 whole entry, looked up): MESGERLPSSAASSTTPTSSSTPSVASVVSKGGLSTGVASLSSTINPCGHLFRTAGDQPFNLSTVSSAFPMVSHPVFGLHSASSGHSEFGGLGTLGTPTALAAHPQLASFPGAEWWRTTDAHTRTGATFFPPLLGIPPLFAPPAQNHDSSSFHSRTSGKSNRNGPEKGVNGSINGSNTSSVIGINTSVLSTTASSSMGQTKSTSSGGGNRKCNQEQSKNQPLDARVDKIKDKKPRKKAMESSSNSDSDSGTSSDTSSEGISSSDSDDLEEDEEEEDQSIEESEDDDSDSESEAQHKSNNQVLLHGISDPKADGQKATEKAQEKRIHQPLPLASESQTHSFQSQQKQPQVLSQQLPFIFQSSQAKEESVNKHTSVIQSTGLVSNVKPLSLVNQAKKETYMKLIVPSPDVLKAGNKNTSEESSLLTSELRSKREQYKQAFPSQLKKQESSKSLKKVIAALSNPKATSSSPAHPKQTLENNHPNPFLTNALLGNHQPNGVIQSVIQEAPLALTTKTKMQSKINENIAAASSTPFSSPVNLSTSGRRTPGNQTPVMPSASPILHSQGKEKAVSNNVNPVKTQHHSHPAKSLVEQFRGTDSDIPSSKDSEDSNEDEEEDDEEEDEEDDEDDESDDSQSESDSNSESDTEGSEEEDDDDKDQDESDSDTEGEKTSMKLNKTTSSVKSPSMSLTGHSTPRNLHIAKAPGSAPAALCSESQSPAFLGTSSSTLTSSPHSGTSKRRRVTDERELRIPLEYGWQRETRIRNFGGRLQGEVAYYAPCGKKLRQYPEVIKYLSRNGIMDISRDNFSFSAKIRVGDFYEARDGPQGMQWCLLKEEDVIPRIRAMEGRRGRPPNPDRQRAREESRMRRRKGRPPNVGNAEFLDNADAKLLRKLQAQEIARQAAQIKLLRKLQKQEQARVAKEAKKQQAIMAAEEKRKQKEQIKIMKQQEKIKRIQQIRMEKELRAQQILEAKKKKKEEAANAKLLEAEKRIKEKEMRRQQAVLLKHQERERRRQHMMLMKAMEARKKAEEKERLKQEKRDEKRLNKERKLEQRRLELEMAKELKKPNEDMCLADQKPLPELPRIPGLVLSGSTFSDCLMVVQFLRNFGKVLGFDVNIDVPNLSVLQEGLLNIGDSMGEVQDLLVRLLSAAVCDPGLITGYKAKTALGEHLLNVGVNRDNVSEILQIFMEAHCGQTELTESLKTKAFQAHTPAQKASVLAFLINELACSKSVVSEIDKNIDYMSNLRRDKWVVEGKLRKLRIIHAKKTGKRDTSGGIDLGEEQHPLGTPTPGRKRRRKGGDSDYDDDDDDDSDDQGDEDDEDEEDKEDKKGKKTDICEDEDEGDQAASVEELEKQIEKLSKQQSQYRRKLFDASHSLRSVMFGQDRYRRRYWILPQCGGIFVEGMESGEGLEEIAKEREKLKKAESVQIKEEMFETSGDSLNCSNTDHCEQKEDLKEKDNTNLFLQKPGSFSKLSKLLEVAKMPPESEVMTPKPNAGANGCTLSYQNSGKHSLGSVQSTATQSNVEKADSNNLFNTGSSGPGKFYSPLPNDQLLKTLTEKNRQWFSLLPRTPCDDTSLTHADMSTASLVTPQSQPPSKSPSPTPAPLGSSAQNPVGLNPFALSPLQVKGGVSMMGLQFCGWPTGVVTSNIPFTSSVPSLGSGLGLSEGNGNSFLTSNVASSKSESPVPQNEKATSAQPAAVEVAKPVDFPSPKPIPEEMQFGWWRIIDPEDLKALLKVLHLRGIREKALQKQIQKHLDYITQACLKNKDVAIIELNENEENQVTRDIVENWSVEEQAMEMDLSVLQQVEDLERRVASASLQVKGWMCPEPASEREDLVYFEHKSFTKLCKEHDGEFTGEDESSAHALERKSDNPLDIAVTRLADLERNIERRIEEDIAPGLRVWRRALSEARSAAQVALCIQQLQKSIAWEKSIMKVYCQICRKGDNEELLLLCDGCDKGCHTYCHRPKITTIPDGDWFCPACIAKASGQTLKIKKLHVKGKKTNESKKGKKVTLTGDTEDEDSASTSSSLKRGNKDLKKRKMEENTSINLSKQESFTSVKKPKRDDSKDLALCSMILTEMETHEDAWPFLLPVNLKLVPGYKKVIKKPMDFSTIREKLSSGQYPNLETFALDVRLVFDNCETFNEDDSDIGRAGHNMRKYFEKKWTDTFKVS
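Protein-peptide AlphaScreen: BAZ2B 50 nM, b-H3K14Ac 50 nM, 1x PBS pH 7.4 + 0.01% Tween-20. Preincubation 30 min RT; cpd 30 min RT (top 110 uM); beads 20 min RT, light-protected.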
G9a block: blocks human histone lysine methyltransferase G9a | G9a H3K9 monomethylation, AlphaScreen, 2 h | Potency, µM (doses to about 102 µM), without a hit: at the top dose activity, negative = inhibition, usual class: inhibitors | 8.8% of 350,000 active | AID 504332; further: on the % scale 0 is the no-effect control and ±100 the full control effect; nearly all actives have a fitted effect of over 75% in size
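Readings reflect AlphaScreen signal from monomethyl-H3K9 antibody detection. HMT at 20 nM; substrate b-H3K9 500 nM; cofactor SAM 20 uM; 2 h RT reaction; compounds tested as titrations in qHTS with 15 min preincubation.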
TDP1 inh: inhibitors of human tyrosyl-DNA phosphodiesterase TDP1. 0.28% of 350,000 active. recombinant TDP1, AlphaScreen DNA substrate cleavage. Potency, µM (titrated, usually from 130 µM), inactives show top-dose activity change, negative = inhibition, hits mostly inhibitors. Q9NUW8; further: on the % scale 0 is the no-effect control and ±100 the full control effect; nearly all actives have a fitted effect of over 40% in size
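Steps: enzyme plus compound, 15 min RT; add biotin/phosphotyrosine-FITC oligonucleotide (15 nM final), react 5 min; add donor/acceptor beads (10 ug/ml final), 10 min; read AlphaScreen. Tdp1 at 1 nM final.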
JMJD2A Tudor inh: JMJD2A Tudor domain (human) inhibition; O75164; AlphaScreen JMJD2A-Tudor / H3K4me3 peptide binding; Potency, µM (top dose mostly 114 µM), without a hit: at the top dose activity change, negative = inhibition, hits mostly inhibitors; 4.4% of 390,000 active; further: on the % scale 0 is the no-effect control and ±100 the full control effect; nearly all actives have a fitted effect of over 50% in size
HP1b binding inh: blocks HP1-beta chromodomain binding to methylated histone tails | P83916 | AlphaScreen HP1-beta / biotin-H3K9me3 peptide binding | Potency, µM (highest dose often 114 µM), for inactives: at the highest dose activity change, negative = inhibition, usual class: inhibitors | 0.56% of 390,000 active | AID 540317; further: nearly all actives have a fitted effect of over 70% in size
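AlphaScreen: HP1-beta (50 nM) preformed 30 min with biotin-H3(1-18)K9me3 peptide (50 nM) in PBS pH 7.4, 0.01% Tween-20. Compound added for 30 min at RT, then streptavidin donor/nickel chelate acceptor beads (10 ug/mL) for 30 min.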
Sfp inh: blocks B. subtilis Sfp PPTase activity. Q9F4F7. Biochemical Sfp PPTase activity, qHTS. Potency, µM, for the others: largest response in the series, negative = inhibition, hits mostly inhibitors. 3.5% of 310,000 active;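 further: the enzyme is Sfp with the accession as filed and its product quenches rhodamine fluorescence; 0% = enzyme reaction without inhibitor and -100% = no enzyme wells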
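Compounds were incubated with enzyme (final 15 nM) for 15 min at room temperature before substrate addition started the reaction. Fluorescence at 525 nm excitation, 598 nm emission was recorded immediately and after 30 minutes.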
* marks the source's active call; other numbers are inactive results; ? = inconclusive; · = not tested or not shown; [ ] = dose if it differs, or a comment. The list is not random: actives were taken first. Their share in the collection is about 12%. The call rests on the fitted dose curve; in most records, active means well fitted curve in the direction sought with a large enough effect; inconclusive means small, poorly fitted or top-dose-only effect, or another doubt; inactive means no such curve, though single readings can be large; an effect the other way counts as inactive or inconclusive. Potency means the concentration at half of the fitted maximal effect.

SMILES	BAZ2B inh	G9a block	TDP1 inh	JMJD2A Tudor inh	HP1b binding inh	Sfp inh
COc1ccc(-n2nc([N+](=O)[O-])c(=NCCc3ccc(C)cc3)n2O)cc1	?	?	8.1%	50.1µM*	?	-4.1%
CN(CC(=O)Nc1ccc(F)cc1)C(=O)COC(=O)C1CCN(c2ccc(C(F)(F)F)cn2)CC1	-5.1%	79.4µM*	1.5%	-41.4%	30.1%	·
Cc1ccc(NC(=O)CN(C)C(=O)COc2ncnc3ccc(Br)cc23)cc1	-5.1%	?	0.3%	2.4%	40.9%	·
O=C(c1ccc([N+](=O)[O-])cc1)N(c1ccccn1)c1ccccn1	-3.7%	-7.7%[12.7 µM]	2.4%	-19.3%	20.4%	-14.6%
CCOC(=O)CSc1cn2c(n1)CCC2	6.3%	10µM*	0.0%	-24.5%	12.6%	39.8µM*
O=C1OC(c2ccccc2)=C/C1=C/N1CCCCC1	50.1µM*	?	2.0%	?	-22.0%	?
COc1ccc(Cn2cc(C(=O)c3ccc(Cl)cc3)c(=O)c3cc4c(cc32)OCO4)cc1	-36.5%	-29.8%[59 µM]	6.9%	-24.6%	16.6%	·
O=C(N[C@@H](CCC/[N+]([O-])=C/c1ccccc1)C(=O)O)OCc1ccccc1	·	·	·	-9.6%	24.2%	·
O=C(CN1CCCCC1CO)c1ccc(OC(F)F)cc1 (stereo not given)	-14.4%	56.2µM*	-0.5%	2.1%	47.7%	16.0%
Cn1c(=O)oc2cc(S(=O)(=O)CCC(=O)Nc3ccccc3)ccc21	-2.2%	41.4%	1.9%	-6.9%	17.5%	16.2%
Cc1cc(NC(=O)CSc2ccc3nnc(-c4ccccc4)n3n2)no1	2.1%	?	0.0%	-7.2%	6.4%	-0.6%
Cc1cc2c(cc1S(=O)(=O)C(C)CC(=O)NCc1ccco1)OCC(=O)N2 (stereo not given)	-1.9%	·	1.3%	-5.3%	43.7%	-5.8%
Cc1c(C(=O)O)cccc1-n1c(C)cc(/C=N/Nc2ccc([N+](=O)[O-])cn2)c1C	44.7µM*	44.7µM*	-9.5%	-2.2%[11.4 µM]	-29.3%	31.6µM*
CCc1ccc(Nc2nnc(SCc3cc(=O)n4ccsc4n3)s2)cc1	-3.9%	2µM*	1.0%	-16.5%	27.4%	-3.5%
CCOC(=O)c1c(N)sc2c(OC)c(Br)ccc12	14.5%	14.4%[59 µM]	5.1%	2.5%	38.8%	-9.4%
CC(=O)c1ccc(NC(=O)c2sc(-n3nc(C)c(Cc4ccc5c(c4)OCO5)c3C)nc2C)cc1	-31.1%	-17.1%[59 µM]	-6.8%	79.4µM*	12.0%	·
COCCN(CC(=O)NCC1CCCO1)C(=O)CCC(=O)Nc1ccccn1 (stereo not given)	-20.7%	-2.2%	3.6%	?	-14.9%	16.8%
COc1ccc(-c2csc(Nc3cccnc3)n2)cc1	-35.2%	-14.2%[59 µM]	-3.1%	-20.1%	12.5%	79.4µM*
CCOC(=O)c1c(N2C(=O)Nc3cc(Cl)c(Cl)cc3N2O)sc2c1CCCCC2	?	·	3.2%	79.4µM*	?	-6.2%
CC1C/C(=C/c2ccccn2)C(=O)/C(=C/c2ccccn2)C1 (stereo not given)	?	50.1µM*	0.0%	-9.7%	10.4%	44.7µM*
C#CCOCCOCCOCCNc1nc(N2CCN(C(=O)[C@H](Cc3ccc(O)cc3)n3cc(CCO)nn3)CC2)nc(N2CCN(C(=O)[C@H](Cc3ccc(O)cc3)n3cc(CCO)nn3)CC2)n1	?	35.5µM*	-10.5%	·	·	13.4%
